Assay outcomes from PubChem BioAssay.
Hits are enriched below; roughly 5.3% of the tested compounds scored in any of these assays.
JMJD2A Tudor inh = qHTS Assay for Inhibitors of JMJD2A-Tudor Domain; Lysine-specific demethylase 4A (Homo sapiens), O75164; Potency, µM (series often up to 114 µM), inactives show at the highest dose activity change, negative = inhibition, usual class: inhibitors; actives 4.4% (n = 390,000); AlphaScreen JMJD2A-Tudor / H3K4me3 peptide binding; note: potency is the fitted concentration of half-maximal effect; % is set by controls: 0 for no effect and ±100 for the full control effect; nearly all actives have a fitted effect of over 50% in size
BAZ2B block = qHTS Assay for Inhibitors of BAZ2B; AlphaScreen BAZ2B-H3K14Ac peptide displacement; actives 4.4% (n = 360,000); Potency, µM (series often up to 114 µM), inactives show at the highest dose activity change, negative = inhibition, actives largely listed as inhibitors; note: potency is the fitted concentration of half-maximal effect; % is set by controls: 0 for no effect and ±100 for the full control effect; nearly all actives have a fitted effect of over 60% in size
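Compounds, titrated to a top concentration of 110 uM, were incubated 30 min at room temperature with preformed BAZ2B/acetyl-K14 H3 peptide complex (50 nM each). Proximity signal was measured by AlphaScreen after 20 min with beads.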
HP1b binding inh = HTS for Inhibitors of HP1-beta Chromodomain Interactions with Methylated Histone Tails; Chromobox protein homolog 1 (Homo sapiens), P83916; AlphaScreen HP1-beta / biotin-H3K9me3 peptide binding; Potency, µM (top dose mostly 114 µM), for the others: at the highest dose activity change, negative = inhibition, usual class: inhibitors; actives 0.56% (n = 390,000); note: potency is the fitted concentration of half-maximal effect; nearly all actives have a fitted effect of over 70% in size
Target sequence (P83916 whole entry, looked up): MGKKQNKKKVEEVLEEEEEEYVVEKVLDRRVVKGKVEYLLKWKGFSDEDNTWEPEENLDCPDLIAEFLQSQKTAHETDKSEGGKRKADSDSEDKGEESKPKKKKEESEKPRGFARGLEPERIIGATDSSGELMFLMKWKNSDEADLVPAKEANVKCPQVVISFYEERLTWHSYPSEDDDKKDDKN
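Compound inhibition of the preformed complex between 50 nM HP1-beta and 50 nM biotinylated H3K9me3 peptide was read by AlphaScreen. Buffer was PBS pH 7.4 with 0.01% Tween-20. Incubations ran 30 min at room temperature, with 10 ug/mL donor/acceptor beads.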
CtBP-E1A inh = qHTS Assay for Inhibitors of the CtBP/E1A Interaction | CtBP / adenovirus E1A interaction (AlphaScreen) | AlphaScreen GST-E1A/His-CtBP binding, 1536-well; hits give low values | activity change, % (test concentration not listed) | actives 0.49% (n = 340,000); in the data active = activity change below about -65%; inconclusive = mostly about -30% to -63%; note: % is set by controls: 0 for no effect and ±100 for the full control effect
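AlphaScreen with 125 nM GST-E1A and 125 nM His-CtBP (5X stocks) in Tris pH 8.0, 300 mM NaCl, BSA, Tween 20, TCEP. Compounds preincubated 2 h at 37 deg C, then glutathione donor/nickel acceptor beads added for 1 h at 37 deg C in dark.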
Six1-Eya2 inh = qHTS Assay for Inhibitors of the Six1/Eya2 Interaction | Homeobox protein SIX1 (Homo sapiens) + Protein phosphatase EYA2 (Homo sapiens), … | AlphaScreen GST-Six1/His-Eya2 binding, biochemical; hits give low values | activity change, % (no concentration beside the values) | actives 0.56% (n = 360,000); in the data active = activity change below about -65%; inconclusive = mostly about -30% to -63%; note: % is set by controls: 0 for no effect and ±100 for the full control effect
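Homogeneous AlphaScreen proximity assay pairing GST-Six1 with His-tagged Eya2 (added as 5X mix: 250 nM and 500 nM) in 50 mM Tris pH 8.0, 300 mM NaCl, 1 mM TCEP. Glutathione donor and nickel acceptor beads; 1 h, 37 °C, dark.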
TDP1 block = qHTS Assay for Inhibitors of Tyrosyl-DNA Phosphodiesterase (TDP1) | Tyrosyl-DNA phosphodiesterase 1 (Homo sapiens), Q9NUW8 | recombinant TDP1, AlphaScreen DNA substrate cleavage | Potency, µM (titrated, usually from 130 µM), for inactives: at the highest dose activity change, negative = inhibition, actives largely listed as inhibitors | actives 0.28% (n = 350,000); note: potency is the fitted concentration of half-maximal effect; % is set by controls: 0 for no effect and ±100 for the full control effect; nearly all actives have a fitted effect of over 40% in size
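Recombinant E. coli-expressed Tdp1 (1 nM) preincubated with compound 15 min at RT, then 5'-biotin/3'-phosphotyrosine-FITC DNA substrate (15 nM) added for 5 min. AlphaScreen beads (10 ug/ml) added, 10 min RT; tyrosine-FITC cleavage read as signal loss.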
* hit, by the source's call; ? = inconclusive; . = no result given; [ ] = another dose, or the depositor's remark. Unless noted, calls come from the whole dose curve; as a rule, active = well fitted inhibition curve with a large enough effect; inconclusive = small, poorly fitted or top-dose-only effect; inactive = no such curve, though single readings can be large or run the other way.

SMILES	JMJD2A Tudor inh	BAZ2B block	HP1b binding inh	CtBP-E1A inh	Six1-Eya2 inh	TDP1 block
CCC(C(=O)O)N1C(=O)/C(=C/c2cccn2C)SC1=S (stereo not drawn)	-34%	?	-3%	-10	2	-2%
CC1=NN(C(=O)c2ccccc2F)C(O)(c2ccc(Cl)cc2)C1 (stereo not drawn)	-33%	50µM*	25%	-8	1	2%
CCOc1ccc(N/C(C)=C/C(=O)c2ccc3c(c2)OCCO3)cc1	?	?	-30%	-1	-20	11%
O=C(O)c1ccc(COc2ccccc2/C=C2\NC(=O)N(Cc3ccc(F)cc3)C2=O)cc1	-24%	1%	9%	4	2	-5%
Cc1cc2nc3c(=O)[nH]c(=O)[nH]c3nc2c([N+](=O)[O-])c1N	45µM*	50µM*	?	-82*	-84*	40µM*
CC(=O)c1sc2c(c1C)c(=O)n(-c1ccc(Cl)cc1)c(=O)n2Cc1cc(=O)n2cc(Cl)ccc2n1	3%	-1%	24%	.	.	0%
CCOC(=O)c1c(NC(=O)C2CCCO2)sc(C(=O)OC(C)(C)C)c1C (stereo not drawn)	?	6%	?	0	3	-2%
CC(=O)c1ccc(NC(=O)COC(=O)Cc2ccsc2)cc1	3%	.	49%	.	-4	-1%
CC(C)OCCCN(CC(O)c1ccccc1)CC(O)c1ccccc1 (stereo not drawn)	5.6µM*	?	?	9	9	0%
C#CCOc1ccc(/C=C2\SC(=S)N(Cc3cccnc3)C2=O)cc1	-11%	-9%	15%	-14	-9	7%
COc1ccc(/C=C/C(=O)Oc2ccc(/C=N/NC(=O)COc3c(C)cccc3C)cc2)cc1	.	-2%	.	.	.	3%
C=CCn1c(-c2ccoc2)n[nH]c1=S	5µM*	?	?	-10	2	-7%
COc1ccc(OC)c(CCNC(=O)Cn2nc(C)c3c(C)n(-c4ccc(C)cc4)nc3c2=O)c1	-26%	50µM*	27%	-11	-9	.
COc1ccc(-n2c(COc3ccccc3)n[nH]c2=S)cc1	50µM*	-2%	32%	-1	1	.
S=c1[nH]c2ccccc2n1CCOc1ccccc1	?	12%	-24%	-1	-5	.
Cc1ccc(Cl)cc1N1CCN(C2(c3ccccc3)C(=O)c3ccccc3C2=O)CC1	?	?	-4%	.	.	0%
Cc1ccc(C)c(NC(=S)c2nc3ccccc3s2)c1	14µM*	4%	-15%	?	?	3%
CC(C)(C)c1csc(NC(=O)Cc2cccs2)n1	-11%	50µM*	20%	8	-1	-6%
O=C1C=C[C@@H](O)[C@H]2[C@@H]3C(=O)N(C4CCCCC4)C(=O)[C@@H]3CC[C@H]12	.	.	.	.	.	5%[21 µM]
CSCCC(=O)Nc1nc(-c2ccccn2)cs1	89µM*	20µM*	9%	-4	-71*	10%
COC(=O)c1scc(-c2ccc(C)cc2)c1S(=O)(=O)N1CCN(c2ccccc2)CC1	-29%	?	-6%	.	.	7%
COc1ccc(CNC(=O)CCNC(=O)N2CCn3c2nc2ccccc23)cc1	40µM*	-17%[57.1 µM]	34%	8	3	2%
O=C(CSc1nnc(COc2ccccc2Cl)o1)NC(=O)NCc1ccco1	?	40µM*	?	-2	-8	-3%
COc1ccc(OC)c(CNS(=O)(=O)c2ccc3[nH]c4c(c3c2)CCCCC4)c1	35µM*	?	?	.	.	10%
COc1ccc(-n2c(SCC(=O)NCc3ccccc3)nc3n[nH]c(C)c3c2=N)cc1	-12%	10%	8%	.	.	6%
SMILES	JMJD2A Tudor inh	BAZ2B block	HP1b binding inh	CtBP-E1A inh	Six1-Eya2 inh	TDP1 block
CN(C)c1ccc(NC(=O)Cn2cc3c(n2)CCCC3)cc1	50µM*	40µM*	?	-8	-22	8%
Cc1cccc(NC(=O)c2sc3nc4c(cc3c2N)CN(Cc2ccccc2)CC4)c1	5%	-9%	26%	.	.	-2%
Cn1c(SCC(=O)NCC2CCCO2)nc2scc(-c3ccccc3)c2c1=O (stereo not drawn)	-12%	3%	26%	8	5	1%
CN(C)S(=O)(=O)c1ccc(C(=O)NCC2CC2(Cl)Cl)cc1 (stereo not drawn)	13µM*	12%	-7%	6	8	-3%
O=C(CSc1nccn1Cc1ccc(F)cc1)Nc1nc2ccccc2s1	?	?	-18%[57 µM]	.	.	11%
Cc1ccc([N+](=O)[O-])cc1N=Nc1c(-c2ccc([N+](=O)[O-])cc2)[nH]n(C(N)=S)c1=O	?	32µM*	-4%	-11	-2	-2%
O=c1[nH]c(SCc2ccc(F)cc2)nc2c1CCCC2	3%	-3%	34%	.	.	0%
COc1nccnc1NS(=O)(=O)c1ccc(NC(=O)c2cccc(C)c2)cc1	-11%	79µM*	15%	-1	-2	4%
O=C(Nc1ccc2nc(-c3ccco3)c(-c3ccco3)nc2c1)N1CCCC1	14µM*	.	10µM*	.	.	7.1µM*
CC(=O)N=Cc1c(C)c(C#N)c(=O)n(C)c1O	-15%	-31%	34%	.	-1	6%
Cc1ccc(-n2c(-c3ccc(Br)cc3)n[nH]c2=S)c(C)c1	.	.	.	-1	-13	.
Oc1ccc(N2CCN(C(c3ccc(Cl)cc3)c3nnnn3Cc3ccc(F)cc3)CC2)cc1 (stereo not drawn)	40µM*	.	?	.	.	.
COc1ccc(-c2c3c(=O)n(C)c(=O)n(C)c3cn2C2CCCCC2)cc1	?	50µM*	?	-1	-18	9%
COc1ccc(/C=C/N(CCc2ccc(OC)c(OC)c2)C(=O)c2ccccn2)cc1	.	.	.	.	.	7%[21 µM]
Cc1ccc(CNC(=O)CSc2nc3ccsc3c(=O)n2-c2ccc(C(=O)O)cc2)cc1	-4%	-1%	30%	.	.	0%
Cc1ccc(C(=O)c2cn(Cc3c(F)cccc3Cl)c3nc(C)ccc3c2=O)cc1	-8%	-6%	8%	.	.	0%
Cc1ccc(NC(=O)N2CCN3CCCCC3C2)cc1C (stereo not drawn)	6%	-10%	32%	.	.	0%
O=C(COc1ccc(S(=O)(=O)NCc2ccccc2)cc1Cl)NCc1ccccn1	-13%	-38%	-4%	0	-14	.
CCCC(=O)NC(c1cccs1)c1cc(Cl)c2cccnc2c1O (stereo not drawn)	-17%	-4%	45%	-71*	?	10%
CCOC(=O)c1ccc(N=c2sc(C(=O)OC)cc(=O)n2CCCN2CCOCC2)cc1	?	50µM*	-8%	4	2	7%
CC1=NN(c2ccc(Cl)c(C(=O)O)c2)C(=O)/C1=C\c1ccc(-c2ccc(C(=O)O)cc2)o1	?	50µM*	-15%	-5	-9	79µM*
CC1CCc2c(c3ccccc3n2C(=O)CCl)C1 (stereo not drawn)	?	79µM*	26%	-22	-17	.
